BAZ2B block = inhibitors of human BAZ2B bromodomain | 4.4% of 360,000 active | Potency, µM (titrated, usually from 114 µM), inactives show at the top dose activity change, negative = inhibition, usual class: inhibitors | AlphaScreen BAZ2B-H3K14Ac peptide displacement | AID 504333 | Q9UIF8; further: on the % scale 0 is the no-effect control and ±100 the full control effect; nearly all actives have a fitted effect of over 60% in size
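Compounds, titrated to a top concentration of 110 uM, were incubated 30 min at room temperature with preformed BAZ2B/acetyl-K14 H3 peptide complex (50 nM each). Proximity signal was measured by AlphaScreen after 20 min with beads.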
HP1b binding inh = HP1-beta chromodomain-methylated histone interaction inhibition | AlphaScreen HP1-beta / biotin-H3K9me3 peptide binding | P83916 | 0.56% of 390,000 active | Potency, µM (highest dose often 114 µM), without a hit: top-dose activity change, negative = inhibition, hits mostly inhibitors; further: nearly all actives have a fitted effect of over 70% in size
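Compound inhibition of the preformed complex between 50 nM HP1-beta and 50 nM biotinylated H3K9me3 peptide was read by AlphaScreen. Buffer was PBS pH 7.4 with 0.01% Tween-20. Incubations ran 30 min at room temperature, with 10 ug/mL donor/acceptor beads.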
JMJD2A Tudor inh = blocks the human JMJD2A Tudor domain; 4.4% of 390,000 active; AID 504339; Potency, µM (doses to about 114 µM), for the others: at the highest dose activity change, negative = inhibition, hits mostly inhibitors; AlphaScreen JMJD2A-Tudor / H3K4me3 peptide binding; further: on the % scale 0 is the no-effect control and ±100 the full control effect; nearly all actives have a fitted effect of over 50% in size
G9a block = G9a (human) methyltransferase inhibition; Q96KQ7; G9a H3K9 monomethylation, AlphaScreen, 2 h; Potency, µM (top dose mostly 102 µM), for the others: top-dose activity, negative = inhibition, hits mostly inhibitors; 8.8% of 350,000 active; AID 504332; further: on the % scale 0 is the no-effect control and ±100 the full control effect; nearly all actives have a fitted effect of over 75% in size
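AlphaScreen read-out: biotin-H3K9 peptide (500 nM) methylation by 20 nM enzyme with 20 uM SAM, 2 h at room temperature after 15 min compound preincubation; anti-monomethyl H3K9 antibody plus donor/acceptor beads, 10 min dark.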
GLS inh = blocks human kidney-isoform glutaminase activity. O94925. GLS enzymatic activity, qHTS titration. Potency, µM (doses to about 45.5 µM), without a hit: at the top dose activity change, negative = inhibition, usual class: inhibitors. 0.21% of 410,000 active. AID 624170; further: on the % scale 0 is the no-effect control and ±100 the full control effect
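Read-out is an Amplex red fluorescence increase coupled through glutamate oxidase and HRP, measured before and after 30 min room-temperature incubation. hKGA is in 45 mM KH2PO4 (pH 8.2) with 0.02% Tween-20; glutamine added as 1mM solution.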
An asterisk follows results filed as active; ? = inconclusive; . = no result shown; [ ] = remark or other dose. Shown are actives, neighbours in structure and some others; about 10% of the full set was active somewhere. The call rests on the fitted dose curve; in most records, active means well fitted curve in the direction sought with a large enough effect; inconclusive means small, poorly fitted or top-dose-only effect, or another doubt; inactive means no such curve, though single readings can be large; an effect the other way counts as inactive or inconclusive. Potency means the concentration at half of the fitted maximal effect.

SMILES	BAZ2B block	HP1b binding inh	JMJD2A Tudor inh	G9a block	GLS inh
N=C(N)SCCc1cccc(CCSC(=N)N)c1	.	23%	-7%	3.5µM*	3%
CCOC(=O)c1ccc(N/C=C/C(=O)c2ccc(OC)cc2)cc1	5%	24%	-8%	23%	4%
C=C(C)CSc1nc2c(c(=O)[nH]c(=O)n2C)n1Cc1ccccc1	-4%	21%	-14%	20%[59 µM]	9%
c1c[nH]c(CN2CCN(Cc3ncc[nH]3)CC2)n1	.	23%	14µM*	.	-14%
NC(=O)CC(NC(=O)Cc1ccc(Br)cc1)c1ccc(NCc2ccccn2)c([N+](=O)[O-])c1 (centres undefined)	79µM*	1%	?	-108%[59 µM]	6%
CCOC(=O)c1cc(S(=O)(=O)NCc2cccc(Cl)c2)[nH]n1	50µM*	12%[57 µM]	-30%	3.5µM*	-5%
COc1ccc(/C(O)=C2/C(=O)C(=O)N(Cc3ccco3)C2c2cccs2)cc1 (centres undefined)	?	29%	-20%	10%[59 µM]	13%
Cc1cccc(C(=O)Oc2csc(=S)n2C(=O)c2cccc(C)c2)c1	?	-30%	?	1.6µM*	?
C=CCOC(=O)Nc1c(C(=O)OC)[nH]c2ccccc12	-26%	43%	7%	50µM*	9%
Cc1nc2cc(NC(=O)N3CCN(c4ccccn4)CC3)ccc2o1	-8%	15%	4%	-2%[59 µM]	12%
CCOC(=O)c1c(NC(=O)c2cc(-c3ccc(OC)cc3)on2)sc(C)c1C	-1%	-4%	14%	8.9µM*	-3%
CCOC(=O)c1c(C)oc2c1c1c(c3ccccc32)OCN(CCCC(=O)O)C1	?	-4%	?	8.9µM*	29%
COc1ccccc1Cn1c(=S)[nH]c2ccccc2c1=O	-1%	68%	-9%	15%	20µM*
Cc1ccc(-c2nnc3ccc(SCC(=O)Nc4cc(C)on4)nn23)cc1	3%	29%	-2%	?	-5%
COc1ccc(-n2c(Cc3cccn3C)nnc2SCC(=O)Nc2ccc(C(C)=O)cc2)cc1	?	10%	-25%	50µM*	-6%
Cc1ccc(S(=O)(=O)N2CCCC2C(=O)NCc2ccccc2Cl)cc1 (centres undefined)	21%	50%	-8%	.	-1%
CCc1ccc2[nH]c(=O)c(CN(CCCN3CCOCC3)C(=O)Nc3cccc(Cl)c3)cc2c1	?	15%	?	50µM*	1%
O=c1cc(-c2ccccc2)nc2nc[nH]n12	6%	43%	-11%	?	18%
COc1cccc(CN2CCN(Cc3ccco3)CC2)c1	50µM*	?	7.9µM*	10µM*	0%
Cc1nc(NCc2ccco2)[nH]c(=O)c1CCC(C)C	0%	4%	-24%	14%[12.7 µM]	0%
O=[N+]([O-])c1ccc(S(=O)(=O)N/N=C/c2cccs2)cc1	-31%	?	-19%	?	30%
COc1cc([N+](=O)[O-])cc(/C=N/NC(=O)Cn2cncn2)c1O	32µM*	22%	25µM*	?	-1%
Cc1ccc(C(=O)C2=C(O)C(=O)N(Cc3ccco3)C2c2cccc(Br)c2)o1 (centres undefined)	?	-2%	?	?	-5%
S=C(CN1CCCC1=S)N1CCOCC1	.	29%	-1%	.	-2%
CC(C)NC(=O)N(C)C[C@H]1Oc2c(cccc2N(C)C)C(=O)N([C@H](C)CO)C[C@@H]1C	.	81%	-12%	.	21%
SMILES	BAZ2B block	HP1b binding inh	JMJD2A Tudor inh	G9a block	GLS inh
CCCCN1C(=O)c2ccccc2C1=O	.	.	7%	.	.
S=C(c1ccc(-c2cccc(Cl)c2)o1)N1CCOCC1	45µM*	35µM*	50µM*	?	-13%
Cc1cccnc1NC(=O)CNC(=O)c1cccs1	11%	18%	-8%	8%[0.501 µM]	-3%
O=C(NC1CCCCC1NC(=O)c1ccco1)c1ccco1 (centres undefined)	-1%	49%	3%	-10%[59 µM]	0%
CCN(CC(=O)NCc1ccccn1)S(=O)(=O)c1ccc(Cl)cc1	0%	6%	-5%	13µM*	0%
CC(C)/C(=N\NS(=O)(=O)c1ccc(Br)cc1)c1cccs1	-23%	-7%	50µM*	?	5%
C/C(=N\Nc1ccc(C(=O)O)cc1)c1ccc(Br)cc1	50µM*	?	71µM*	.	-18%

Screening results as filed in PubChem.
